Assay results taken from PubChem BioAssay.

The compounds below were run against Neurogenic locus notch homolog protein 2 (Homo sapiens) (UniProt Q04721) (assay: small molecules binding Notch2 protein – biochemical, small-molecule microarray, 635 nm fluorescence, stem cell growth factors, primary screen (AID 1073)). Settings: higher = more signal.
Neurogenic locus notch homolog protein 2 (Homo sapiens), sequence (Q04721 whole entry, looked up): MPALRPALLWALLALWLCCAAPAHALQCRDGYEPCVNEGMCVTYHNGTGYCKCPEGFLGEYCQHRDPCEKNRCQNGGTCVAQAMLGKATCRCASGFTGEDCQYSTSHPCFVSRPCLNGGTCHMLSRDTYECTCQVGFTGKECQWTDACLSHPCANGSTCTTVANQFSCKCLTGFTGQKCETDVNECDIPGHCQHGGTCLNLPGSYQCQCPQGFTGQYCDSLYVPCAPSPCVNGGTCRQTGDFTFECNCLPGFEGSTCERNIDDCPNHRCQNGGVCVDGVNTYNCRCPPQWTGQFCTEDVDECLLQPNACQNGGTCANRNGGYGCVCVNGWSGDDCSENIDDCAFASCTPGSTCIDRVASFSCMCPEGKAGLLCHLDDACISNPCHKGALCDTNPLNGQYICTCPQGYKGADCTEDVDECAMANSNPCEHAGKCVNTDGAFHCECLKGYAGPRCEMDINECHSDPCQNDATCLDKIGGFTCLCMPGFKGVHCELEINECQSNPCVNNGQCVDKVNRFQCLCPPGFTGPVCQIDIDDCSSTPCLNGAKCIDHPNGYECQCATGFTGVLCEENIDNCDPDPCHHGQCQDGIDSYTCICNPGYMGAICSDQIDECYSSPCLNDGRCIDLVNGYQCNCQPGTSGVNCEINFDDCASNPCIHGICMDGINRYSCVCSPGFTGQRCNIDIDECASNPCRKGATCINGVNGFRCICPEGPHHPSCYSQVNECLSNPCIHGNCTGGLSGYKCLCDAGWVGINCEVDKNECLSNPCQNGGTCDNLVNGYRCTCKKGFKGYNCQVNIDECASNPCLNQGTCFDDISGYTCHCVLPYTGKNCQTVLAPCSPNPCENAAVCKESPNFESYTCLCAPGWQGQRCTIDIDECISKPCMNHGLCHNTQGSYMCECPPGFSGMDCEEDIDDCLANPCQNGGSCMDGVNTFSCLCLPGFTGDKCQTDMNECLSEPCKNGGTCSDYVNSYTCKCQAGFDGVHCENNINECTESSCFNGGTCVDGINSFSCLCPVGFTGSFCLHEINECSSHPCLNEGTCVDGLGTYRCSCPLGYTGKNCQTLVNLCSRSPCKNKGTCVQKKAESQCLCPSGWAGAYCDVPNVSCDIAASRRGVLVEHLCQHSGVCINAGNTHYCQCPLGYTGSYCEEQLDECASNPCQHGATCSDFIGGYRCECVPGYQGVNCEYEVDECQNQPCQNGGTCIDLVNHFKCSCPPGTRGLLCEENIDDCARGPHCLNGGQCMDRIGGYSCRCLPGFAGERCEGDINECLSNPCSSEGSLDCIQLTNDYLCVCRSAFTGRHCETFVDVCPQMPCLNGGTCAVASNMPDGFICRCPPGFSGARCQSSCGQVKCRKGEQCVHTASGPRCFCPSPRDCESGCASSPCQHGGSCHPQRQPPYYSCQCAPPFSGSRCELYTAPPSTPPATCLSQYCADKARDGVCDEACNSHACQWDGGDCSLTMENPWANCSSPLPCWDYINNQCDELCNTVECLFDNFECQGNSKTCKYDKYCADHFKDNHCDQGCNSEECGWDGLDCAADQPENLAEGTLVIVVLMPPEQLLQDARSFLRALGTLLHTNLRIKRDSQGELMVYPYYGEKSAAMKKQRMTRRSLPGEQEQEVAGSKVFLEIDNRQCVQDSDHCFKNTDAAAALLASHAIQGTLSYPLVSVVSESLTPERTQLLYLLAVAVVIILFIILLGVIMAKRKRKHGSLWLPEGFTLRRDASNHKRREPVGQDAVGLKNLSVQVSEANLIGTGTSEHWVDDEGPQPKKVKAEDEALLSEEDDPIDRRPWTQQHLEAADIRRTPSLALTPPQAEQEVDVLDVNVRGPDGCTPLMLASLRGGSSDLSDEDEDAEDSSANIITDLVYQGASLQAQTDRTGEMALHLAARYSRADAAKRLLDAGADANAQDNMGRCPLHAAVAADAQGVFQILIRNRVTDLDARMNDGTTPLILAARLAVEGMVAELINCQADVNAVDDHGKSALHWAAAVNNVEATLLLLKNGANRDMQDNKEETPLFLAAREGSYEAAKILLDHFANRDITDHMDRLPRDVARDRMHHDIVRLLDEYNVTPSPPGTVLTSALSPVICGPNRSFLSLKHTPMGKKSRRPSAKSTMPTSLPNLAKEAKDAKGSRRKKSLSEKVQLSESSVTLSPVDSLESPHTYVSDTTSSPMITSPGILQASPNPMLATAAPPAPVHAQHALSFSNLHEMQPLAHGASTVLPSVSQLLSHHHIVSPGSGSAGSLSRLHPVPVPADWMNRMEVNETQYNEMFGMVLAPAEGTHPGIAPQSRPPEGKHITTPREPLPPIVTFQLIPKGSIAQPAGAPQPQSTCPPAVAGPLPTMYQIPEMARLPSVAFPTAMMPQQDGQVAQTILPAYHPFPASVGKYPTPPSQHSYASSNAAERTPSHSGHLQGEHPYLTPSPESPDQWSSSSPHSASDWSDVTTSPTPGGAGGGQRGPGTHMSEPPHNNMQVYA
With `[N-]=[N+]=NCc1ccccc1C[C@@]1(C(=O)NCCN2CCOCC2)N=C(c2ccc(OCCCO)cc2)O[C@@H]1c1ccccc1CN=[N+]=[N-]` the composite z-score was 1.26. Compound `C[C@]12C(=O)N(CCCO)[C@@H]3C(=O)N(c4ccc(Cl)cc4)CC=CC31O[C@@H]1/C=C\CCCOC(=O)C12` (stereo partly specified) has a composite z-score of -1.37. With `CCCCC(O)C1C=CC2C(=O)N(Cc3ccccc3)C(=O)C2N1n1cnnc1` (stereo unspecified) the composite z-score was 0.225. With `Cc1ccccc1C(O)C1C=CC2C(=O)N(C)C(=O)C2N1Nc1ccc([N+](=O)[O-])cc1[N+](=O)[O-]` (stereo unspecified) the composite z-score was 1.65. `COCCOC(=O)N1C(=O)[C@@]2(c3cc(C#Cc4ccc(OC)cc4)ccc31)[C@H](C(=O)N1CCc3cc(OC)c(OC)cc3C1)[C@H]1C(=O)O[C@H](c3ccccc3)[C@H](c3ccccc3)N1[C@@H]2c1ccc(OCCO)cc1` gave a composite z-score of 1.22. In the case of `O=c1c2ccc(Br)cc2nc(-c2ccccc2)n1Cc1cccc(O)c1`, the composite z-score is reported as 0.701. With `Cc1ccc(S[C@]2(C(=O)NCCN3CCOCC3)CC(=O)N(C3Cc4ccccc4C3)[C@@H]2c2ccc(CO)cc2)cc1` the composite z-score was -0.746. `C=CC[C@@]1(C(=O)NCCN2CCOCC2)N=C(c2ccc(OCCCO)cc2)O[C@@H]1c1ccccc1` gave a composite z-score of 0.52. For `C[C@H]1NC(=O)C([C@@H](C)OCc2ccccc2)NC(=O)[C@@]23C(=O)N[C@@H](Cc4ccccc4)C2[C@H](C)[C@@]2(C)O[C@H]2C3/C=C/CC/C=C/CNC1=O` (stereo partly specified), the composite z-score was 0.258. For `C/C=C/[C@@H](CCn1cc([C@H](O)c2ccccc2)nn1)[Si](C)(C)c1ccc(OC)cc1`, the composite z-score was -1.5. `CCCC=C(CCC)[C@@H](NC(=O)Cc1ccccc1)c1ccc(C(=O)OC)cc1` was tested, and the composite z-score was 1.13. For `C=C(COC)/C(=C/C[C@@H](OC(=O)c1ccncc1)c1cccc(OCCO)c1)c1cc(C(=O)OC)ccc1OC`, the composite z-score was 0.426. With `COc1cc(NN2C(C(O)c3ccc(I)cc3)C=CC3C(=O)N(C)C(=O)C32)cc(OC)c1OC` (stereo unspecified) the composite z-score was 1.52. For `COCCCNC(=O)[C@@]1(Cc2ccccc2CN=[N+]=[N-])N=C(c2ccc(OCCCO)cc2)O[C@H]1c1ccccc1N=[N+]=[N-]`, the composite z-score was 1.18. With `O=C(CS)NCCCCCNC(=O)[C@@H]1C[C@@H]2C(=O)N3CCC[C@H]3C(=O)N2[C@@H]1c1ccc(O)cc1` the composite z-score was -0.677. With `Cc1cc(C)c(C(O)C2C=CC3C(=O)N(c4ccccc4)C(=O)C3N2Nc2ccc([N+](=O)[O-])cc2)c(C)c1` (stereo unspecified) the composite z-score was 1.68. `C=C[C@H](C)[C@H](OC(=O)Nc1ccc(SC)cc1)c1ccc(O)c2ccccc12` gave a composite z-score of -0.718. `COC(=O)C(CC#Cc1ccc2c(c1)[C@]1(C(=O)N2)[C@H](C(=O)N2CCc3cc(OC)c(OC)cc3C2)[C@H]2C(=O)O[C@H](c3ccccc3)[C@H](c3ccccc3)N2[C@@H]1c1ccc(OCCO)cc1)C(=O)OC` was tested, and the composite z-score was 1.54. Work on `COC(=O)[C@@]1(Cc2ccc(OC)cc2)[C@H]2c3cc(C(=O)N4CCCC4)n(CCc4ccc(O)c(OC)c4)c3C[C@H]2CN1C(=O)c1ccccc1` yielded a composite z-score of 1.56. `O=C1N(CCS(=O)(=O)c2ccccc2)Cc2ccccc2C[C@@]12COC(c1ccc(OCCCO)cc1)=N2` was tested, and the composite z-score was 1.45. Work on `CC(C)C[C@H]1NC(=O)[C@H](C)NC(=O)[C@@]23C(=O)N[C@@H](Cc4ccccc4)C2[C@H](C)[C@@]2(C)O[C@H]2C3/C=C/C/C=C\CNC1=O` (stereo partly specified) yielded a composite z-score of -0.465. In the case of `COc1ccc([Si](C)(C)[C@H]2[C@H](CC(=O)N3CCC[C@H]3CO)O[C@@]3(C(=O)N(Cc4ccc(N5C(=O)c6cccc7cccc5c67)cc4)c4ccccc43)[C@@H]2C)cc1`, the composite z-score is reported as 0.517. Work on `COc1cccc(C)c1NC(=O)O[C@H]1[C@H](OC(=O)Nc2ccccc2)[C@H](OC(=O)Nc2ccccc2)[C@@H](OC)O[C@@H]1CO` yielded a composite z-score of 1.16. `C=CCC(OC(C)=O)[C@@H]1[C@@H](N(Cc2ccc(-c3ccccc3)cc2)C(=O)c2cccc3ccccc23)c2cc(OCCCO)ccc2N1C(=O)c1ccc2ccccc2n1` (stereo partly specified) showed a composite z-score of 0.127. `O=C1O[C@H](c2ccccc2)[C@H](c2ccccc2)N2[C@H]1[C@@H](C(=O)N1CCN(c3ncccn3)CC1)[C@]1(C(=O)Nc3ccc(C#CCCO)cc31)[C@H]2c1ccc(OCCO)cc1` was tested, and the composite z-score was 1.53. With `COC(=O)[C@@]1(Cc2ccccc2N=[N+]=[N-])N=C(c2ccc(OCCCO)cc2)O[C@H]1c1ccccc1` the composite z-score was 0.287.
